Laboratory results published in PubChem BioAssay AID1159580 (chemical genetic matrix, 2015).
“And” between values parts separate entries of the source, which are not always exact repeats. Identical values can stand only once. In all, about 5,500 compounds went through this assay and about 2,000 (36%) were called active. About 18% were inconclusive and are not listed. Rule as the data show it: active = normalized growth mostly below about 0.91 (no sharp cut-off); inconclusive = no clear call, values can overlap the other calls; inactive = mostly above about 0.92. The list shows a part of the results.

Experiment: chemical genetic growth profiling, strain panel (AID 1159580);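 also: tested at 20 µM; growth read once vehicle control cultures reached saturation at 30 °C; 1 = growth at the plate median or of vehicle wells; lower values mean less growth of the strain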
Conditions: S. cerevisiae deletion strains, growth OD

## C/C=C(/C(=C/C)c1ccc(O)cc1)c1ccc(O)cc1
Locus YAL021C, strain ccr4, stronger effect = lower value
  normalized growth: 1.02 (inactive)
Locus YAL026C, strain drs2, stronger effect = lower value
  normalized growth: 0.9 (active)
Locus YAL030W, strain snc1, stronger effect = lower value
  normalized growth: 0.978 (inactive)
Locus YBL061C, strain skt5, stronger effect = lower value
  normalized growth: 0.974 (inactive)
Locus YBR009C, strain hhf1, stronger effect = lower value
  normalized growth: 0.929 (inactive)
Locus YBR021W, strain FUR4, stronger effect = lower value
  normalized growth: 0.907 (inactive)
Locus YBR023C, strain chs3, stronger effect = lower value
  normalized growth: 0.968 (inactive)
Locus YBR171W, strain sec66, stronger effect = lower value
  normalized growth: 0.94 (inactive)
Locus YBR229C, strain ROT2, stronger effect = lower value
  normalized growth: 0.995 (inactive)
Locus YBR231C, strain swc5, stronger effect = lower value
  normalized growth: 1 (inactive)
Locus YBR279W, strain paf1, stronger effect = lower value
  normalized growth: 0.971 (inactive)
Locus YCL011C, strain gbp2, stronger effect = lower value
  normalized growth: 0.968 (inactive)
Locus YCL016C, strain dcc1, stronger effect = lower value
  normalized growth: 0.997 (inactive)
Locus YCL029C, strain bik1, stronger effect = lower value
  normalized growth: 0.823 (active)
Locus YCL069W, strain vba3, stronger effect = lower value
  normalized growth: 0.953 (inactive)
Locus YCR088W, strain abp1, stronger effect = lower value
  normalized growth: 0.989 (inactive)
Locus YDL005C, strain med2, stronger effect = lower value
  normalized growth: 0.992 (inactive)
Locus YDL035C, strain GPR1, stronger effect = lower value
  normalized growth: 0.892 (inactive)
Locus YDL040C, strain nat1, stronger effect = lower value
  normalized growth: 0.979 (inactive)
Locus YDL074C, strain BRE1, stronger effect = lower value
  normalized growth: 0.492 (active)
Locus YDL101C, strain DUN1, stronger effect = lower value
  normalized growth: 0.869 (active)
Locus YDL185W, strain tfp1, stronger effect = lower value
  normalized growth: 0.844 (active)
Locus YDL192W, strain arf1, stronger effect = lower value
  normalized growth: 0.567 (active)
Locus YDR001C, strain nth1, stronger effect = lower value
  normalized growth: 0.962 (inactive)
Locus YDR069C, strain doa4, stronger effect = lower value
  normalized growth: 0.974 (inactive)
Locus YDR101C, strain arx1, stronger effect = lower value
  normalized growth: 0.846 (active)
Locus YDR137W, strain rgp1, stronger effect = lower value
  normalized growth: 0.757 (active)
Locus YDR159W, strain sac3, stronger effect = lower value
  normalized growth: 0.923 (inactive)
Locus YDR162C, strain NBP2, stronger effect = lower value
  normalized growth: 0.561 (active)
Locus YDR195W, strain ref2
  normalized growth: 0.989 (inactive)
Locus YDR297W, strain sur2, stronger effect = lower value
  normalized growth: 0.952 (inactive)
Locus YDR318W, strain mcm21, stronger effect = lower value
  normalized growth: 0.789 (active)
Locus YDR334W, strain swr1, stronger effect = lower value
  normalized growth: 0.968 (inactive)
Locus YDR335W, strain msn5, stronger effect = lower value
  normalized growth: 0.943 (inactive)
Locus YDR388W, stronger effect = lower value
  normalized growth: 0.589 (active)
Locus YDR392W, strain spt3, stronger effect = lower value
  normalized growth: 0.905 (inactive)
Locus YDR502C, strain sam2, stronger effect = lower value
  normalized growth: 0.821 (active)
Locus YEL003W, strain gim4, stronger effect = lower value
  normalized growth: 0.949 (inactive)
Locus YEL037C, strain rad23, stronger effect = lower value
  normalized growth: 0.989 (inactive)
Locus YEL061C, strain CIN8 (second series), stronger effect = lower value
  normalized growth: 0.973 (inactive)
Locus YEL061C, strain CIN8, stronger effect = lower value
  normalized growth: 0.899 (active)
Locus YER015W, strain faa2, stronger effect = lower value
  normalized growth: 0.953 (inactive)
Locus YER016W, strain bim1, stronger effect = lower value
  normalized growth: 0.986 (inactive)
Locus YER110C, stronger effect = lower value
  normalized growth: 0.982 (inactive)
Locus YER111C, strain swi4, stronger effect = lower value
  normalized growth: 0.993 (inactive)
Locus YER155C, strain BEM2 (second series), stronger effect = lower value
  normalized growth: 0.959 (inactive)
Locus YER155C, strain BEM2, stronger effect = lower value
  normalized growth: 0.624 (active)
Locus YER167W, strain BCK2, stronger effect = lower value
  normalized growth: 0.904 (inactive)
Locus YFR010W, strain ubp6, stronger effect = lower value
  normalized growth: 0.982 (inactive)
Locus YGL078C, strain dbp3, stronger effect = lower value
  normalized growth: 0.87 (active)
Locus YGL086W, strain mad1, stronger effect = lower value
  normalized growth: 0.832 (active)
Locus YGL167C, strain pmr1, stronger effect = lower value
  normalized growth: 0.978 (inactive)
Locus YGL173C, strain kem1, stronger effect = lower value
  normalized growth: 0.927 (inactive)
Locus YGL227W, strain vid30, stronger effect = lower value
  normalized growth: 0.985 (inactive)
Locus YGL240W, strain doc1, stronger effect = lower value
  normalized growth: 0.945 (inactive)
Locus YGL248W, strain PDE1, stronger effect = lower value
  normalized growth: 0.81 (active)
Locus YGL253W, strain hxk2, stronger effect = lower value
  normalized growth: 0.971 (inactive)
Locus YGR135W, strain pre9, stronger effect = lower value
  normalized growth: 0.836 (active)
Locus YGR229C, strain SMI1, stronger effect = lower value
  normalized growth: 0.504 (active)
Locus YGR252W, strain gcn5, stronger effect = lower value
  normalized growth: 0.682 (active)
Locus YHR013C, strain ard1, stronger effect = lower value
  normalized growth: 1.15 (inactive)
Locus YHR027C, strain rpn1, stronger effect = lower value
  normalized growth: 0.979 (inactive)
Locus YHR030C, strain SLT2, stronger effect = lower value
  normalized growth: 0.691 (active) and 0.969 (inactive)
Locus YHR079C, strain IRE1 (second series), stronger effect = lower value
  normalized growth: 0.802 (active)
Locus YHR079C, strain IRE1, stronger effect = lower value
  normalized growth: 0.982 (inactive)
Locus YHR094C, strain hxt1, stronger effect = lower value
  normalized growth: 0.968 (inactive)
Locus YHR129C, strain ARP1, stronger effect = lower value
  normalized growth: 0.841 (active)
Locus YHR142W, strain chs7, stronger effect = lower value
  normalized growth: 0.943 (inactive)
Locus YHR200W, strain rpn10, stronger effect = lower value
  normalized growth: 0.845 (active)
Locus YIL066C, strain RNR3, stronger effect = lower value
  normalized growth: 0.9 (inactive)
Locus YIL073C, strain SPO22, stronger effect = lower value
  normalized growth: 0.976 (inactive)
Locus YIL125W, strain kgd1, stronger effect = lower value
  normalized growth: 0.858 (active)
Locus YIR030C, strain dcg1, stronger effect = lower value
  normalized growth: 0.958 (inactive)
Locus YJL092W, strain hpr5, stronger effect = lower value
  normalized growth: 0.971 (inactive)
Locus YJL095W, strain BCK1 (second series), stronger effect = lower value
  normalized growth: 0.944 (inactive)
Locus YJL095W, strain BCK1, stronger effect = lower value
  normalized growth: 0.497 (active) and 0.978 (inactive)
Locus YJL115W, strain asf1, stronger effect = lower value
  normalized growth: 0.984 (inactive)
Locus YJL129C, strain trk1, stronger effect = lower value
  normalized growth: 0.9 (inactive)
Locus YJL134W, strain LCB3, stronger effect = lower value
  normalized growth: 0.998 (inactive)
Locus YJL154C, strain vps35, stronger effect = lower value
  normalized growth: 0.969 (inactive)
Locus YJL164C, strain tpk1, stronger effect = lower value
  normalized growth: 0.972 (inactive)
Locus YJL166W, strain qcr8, stronger effect = lower value
  normalized growth: 0.915 (inactive)
Locus YJL168C, strain set2, stronger effect = lower value
  normalized growth: 0.979 (inactive)
Locus YJL187C, strain SWE1 (second series), stronger effect = lower value
  normalized growth: 0.814 (active)
Locus YJR043C, strain POL32, stronger effect = lower value
  normalized growth: 0.971 (inactive)
Locus YJR066W, strain TOR1, stronger effect = lower value
  normalized growth: 0.931 (inactive)
